# In PubChem BioAssay:
# Records with an inconclusive call do not appear. The source made the active and inactive calls.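 Rule for the calls, unless noted: active = normalized viability below 100% at a tested concentration; inactive = the rest.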
# Key:
# [1] = viability loss in pontine glioma line – cell-based, SU-DIPG-XVII, MIPE5.0, CellTiter-Glo, qHTS, dose response (AID 1347060; cut-off not given, nearly all actives have AC50 up to about 26 µM;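 for AC50: cells exposed to compound for 48 hours before viability readout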); conditions: CellTiter-Glo ATP luminescence
# [2] = viability loss in pontine glioma line – cell-based, SU-DIPG-XXV, MIPE5.0, CellTiter-Glo, qHTS, dose response (AID 1347065; cut-off not given, nearly all actives have AC50 up to about 26 µM;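 note: cells exposed to compound for 48 hours before ATP readout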); conditions: CellTiter-Glo ATP luminescence
# [3] = growth inhibition of DIPG cells – cell-based, MIPE5.0 library, qHTS (AID 1347068; cut-off not given, nearly all actives have IC50 up to about 30 µM); conditions: SU-DIPG-XXV viability
# [4] = viability loss with induced miR-34 in A549 – imaging, A549 dox-inducible miR-34, nuclei and caspase counts, primary screen (AID 1347080;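 active = compounds whose cell count with miR-34 switched on is under 0.7 times the count with it off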); conditions: A549 miR-34 inducible, Hoechst nuclei count, 48 h
# [5] = MELAS cybrid and Rieske KO viability enhancers – cell-based, MELAS cybrids, Rieske KO mouse fibroblasts, CellTiter-Glo, primary screen (AID 1508586;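 active = mean z-score across replicates of 1.96 or higher in either the MELAS or the Rieske mutant cell line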;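 note: z relative to plate mean and SD of compound and empty wells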); conditions: low glucose
# [6] = drug combination growth inhibition, ovarian cancer – cell-based, oncology-focused library, rucaparib conditional, profiling panel (AID 1508598); conditions: patient-derived ovarian cancer cells, CellTiter-Glo viability, 144 h, stronger effect = lower value
# [7] = growth inhibition, single agent or in combination, cell-based, chromothripsis tumors, cisplatin or BGB combos (AID 1671449; in the data active = inhibition above about 80%;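 note: cells exposed for 96 hours; 0% = vehicle DMSO and 100% = killing by high DMSO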); conditions: LFS_MB_P medulloblastoma cells
# [8] = growth inhibition, single agent and combos, cell-based, chromothripsis tumors, cisplatin or BGB combos (AID 1671450; in the data active = inhibition above about 80%;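 note: cells exposed to compound for four days; 0% = vehicle DMSO and 100% = cell killing by high DMSO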); conditions: HDN33 neuroblastoma cells, stronger effect = higher value
# [9] = growth inhibition, single agents and combos, ICB984, cell-based, cisplatin or BGB combos, synergistic combos for chromothripsis tumors (AID 1671451; call rule not given here;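 note: cells exposed for 96 hours before readout; 0% = vehicle DMSO and 100% = killing by high DMSO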); conditions: ICB984 medulloblastoma cells, drug combinations, stronger effect = higher value
# [10] = growth inhibition, single agents and combos, HTB85, cell-based, BGB or cisplatin IC20 combos, synergistic combos for chromothripsis tumors (AID 1671453; in the data active = inhibition above about 80%;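 note: cells exposed for 96 hours before readout; 0% = vehicle DMSO and 100% = high DMSO killing control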); conditions: HTB85 osteosarcoma cells, drug combinations, stronger effect = higher value
# [11] = growth inhibition, MDA-MB-436, cell-based, BGB or cisplatin combos, synergistic combos for chromothripsis tumors (AID 1671458; call rule not given here;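 note: cells exposed for 96 hours; 0% = vehicle DMSO and 100% = killing by high DMSO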); conditions: MDA-MB-436 breast carcinoma growth inhibition, drug combinations, stronger effect = higher value
# [12] = BT084 cell growth, single and combined drugs, ICGC_MB145, cisplatin and BGB IC40 combos (AID 1671461; in the data active = inhibition above about 80%;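 note: cells exposed to drugs for 96 hours; 0% = vehicle DMSO and 100% = high DMSO full killing control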); conditions: BT084 medulloblastoma cells, drug combinations, stronger effect = higher value
# [13] = RCMB18 cell growth, single agent and combined, cisplatin and BGB IC40 combos (AID 1671462; in the data active = inhibition above about 80%;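 note: cells exposed to compound for four days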); conditions: RCMB18 medulloblastoma cells, stronger effect = higher value
# [14] = CRL1545 cell growth, single agent and combined, cisplatin and BGB IC20 combos (AID 1671464; in the data active = inhibition above about 80%;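 note: cells exposed to compound for 96 hours before readout; 0% = vehicle DMSO and 100% = high DMSO killing control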); conditions: CRL1545 osteosarcoma cells, stronger effect = higher value
# [15] = JHH-DIPG-1 glioma cell viability, MIPE5.0 library, CellTiter-Glo luminescence, qHTS (AID 1347067; cut-off not given, nearly all actives have AC50 up to about 26 µM;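 note: cells exposed to compound for 48 hours before readout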); conditions: JHH-DIPG-1 glioma viability, CellTiter-Glo ATP luminescence
# [16] = stronger effect = lower value, cell number ratio, induced over uninduced
# [17] = measured here: relative caspase fold change +Dox/-Dox
# [18] = measured here: total cells with miR-34 induction, stronger effect = lower value
# [19] = measured here: total cells without miR-34 induction
# [20] = MELAS cybrid survival, CellTiter-Glo 48 h, stronger effect = higher value
# [21] = Rieske KO mouse fibroblast survival, CellTiter-Glo 72 h
# [22] = measured here: with BGB IC20 combination, at 0.5 µM
# [23] = measured here: with cisplatin IC20 combination, at 0.5 µM
compound,measurement,setting,value
COc1ccc(-n2c(SCCCN3C(=O)c4cccc5cccc(c45)C3=O)nnc2-c2ccncc2)cc1,outcome,[1],inactive
same,outcome,[2],inactive
same,outcome,[3],inactive
same,fold change,[4]; [16],0.884 (inactive)
same,fold change,[4]; [17],0.42
same,cell count,[4]; [18],6580
same,cell count,[4]; [19],7440
same,z-score,[5]; [20],-0.376 (inactive)
same,z-score,[5]; [21],1.13
same,viability,"[6]; at 0.000305 µM, OCI-C5x cells, with rucaparib 10 µM, 100% = cells with rucaparib alone",118% (inactive)
same,viability,"[6]; at 0.000305 µM, OCI-C5x cells, without rucaparib",116% (inactive)
same,viability,"[6]; at 0.000305 µM, OCI-P5x cells, with rucaparib 20 µM, 100% = cells with rucaparib alone",101% (inactive)
same,viability,"[6]; at 0.000305 µM, OCI-P5x cells, without rucaparib",100% (inactive)
same,viability,"[6]; at 0.00122 µM, OCI-C5x cells, with rucaparib 10 µM, 100% = cells with rucaparib alone",120% (inactive)
same,viability,"[6]; at 0.00122 µM, OCI-C5x cells, without rucaparib",121% (inactive)
same,viability,"[6]; at 0.00122 µM, OCI-P5x cells, with rucaparib 20 µM, 100% = cells with rucaparib alone",101% (inactive)
same,viability,"[6]; at 0.00122 µM, OCI-P5x cells, without rucaparib",99.9% (active)
same,viability,"[6]; at 0.00488 µM, OCI-C5x cells, with rucaparib 10 µM, 100% = cells with rucaparib alone",117% (inactive)
same,viability,"[6]; at 0.00488 µM, OCI-C5x cells, without rucaparib",117% (inactive)
same,viability,"[6]; at 0.00488 µM, OCI-P5x cells, with rucaparib 20 µM, 100% = cells with rucaparib alone",94.7% (active)
same,viability,"[6]; at 0.00488 µM, OCI-P5x cells, without rucaparib",104% (inactive)
same,viability,"[6]; at 0.0195 µM, OCI-C5x cells, with rucaparib 10 µM, 100% = cells with rucaparib alone",125% (inactive)
same,viability,"[6]; at 0.0195 µM, OCI-C5x cells, without rucaparib",121% (inactive)
same,viability,"[6]; at 0.0195 µM, OCI-P5x cells, with rucaparib 20 µM, 100% = cells with rucaparib alone",102% (inactive)
same,viability,"[6]; at 0.0195 µM, OCI-P5x cells, without rucaparib",101% (inactive)
same,viability,"[6]; at 0.0781 µM, OCI-C5x cells, with rucaparib 10 µM, 100% = cells with rucaparib alone",125% (inactive)
same,viability,"[6]; at 0.0781 µM, OCI-C5x cells, without rucaparib",118% (inactive)
same,viability,"[6]; at 0.0781 µM, OCI-P5x cells, with rucaparib 20 µM, 100% = cells with rucaparib alone",95.3% (active)
same,viability,"[6]; at 0.0781 µM, OCI-P5x cells, without rucaparib",98.1% (active)
same,viability,"[6]; at 0.313 µM, OCI-C5x cells, with rucaparib 10 µM, 100% = cells with rucaparib alone",138% (inactive)
same,viability,"[6]; at 0.313 µM, OCI-C5x cells, without rucaparib",130% (inactive)
same,viability,"[6]; at 0.313 µM, OCI-P5x cells, with rucaparib 20 µM, 100% = cells with rucaparib alone",95.5% (active)
same,viability,"[6]; at 0.313 µM, OCI-P5x cells, without rucaparib",77.9% (active)
same,viability,"[6]; at 1.25 µM, OCI-C5x cells, with rucaparib 10 µM, 100% = cells with rucaparib alone",129% (inactive)
same,viability,"[6]; at 1.25 µM, OCI-C5x cells, without rucaparib",128% (inactive)
same,viability,"[6]; at 1.25 µM, OCI-P5x cells, with rucaparib 20 µM, 100% = cells with rucaparib alone",89.8% (active)
same,viability,"[6]; at 1.25 µM, OCI-P5x cells, without rucaparib",77.7% (active)
same,viability,"[6]; at 5 µM, OCI-C5x cells, with rucaparib 10 µM, 100% = cells with rucaparib alone",113% (inactive)
same,viability,"[6]; at 5 µM, OCI-C5x cells, without rucaparib",123% (inactive)
same,viability,"[6]; at 5 µM, OCI-P5x cells, with rucaparib 20 µM, 100% = cells with rucaparib alone",98.5% (active)
same,viability,"[6]; at 5 µM, OCI-P5x cells, without rucaparib",86.5% (active)
same,inhibition,"[7]; at 0.5 µM, stronger effect = higher value",9.82% (inactive)
same,inhibition,"[7]; measured here: combination with BGB IC20, at 0.005 µM",9.58%
same,inhibition,"[7]; measured here: combination with BGB IC40, at 0.005 µM",-35.2%
same,inhibition,"[7]; measured here: combination with BGB IC40, at 0.05 µM",-11%
same,inhibition,"[7]; measured here: combination with cisplatin, at 0.5 µM, stronger effect = higher value",82.2%
same,inhibition,"[7]; measured here: combination with cisplatin, at 5 µM, stronger effect = higher value",-43.7%
same,inhibition,"[8]; BGB combo, at 5 µM",-3.81%
same,inhibition,[8]; at 0.5 µM,4% (inactive)
same,inhibition,"[8]; cisplatin combo, at 5 µM",14.9%
same,inhibition,[8]; [22],-3.11%
same,inhibition,[8]; [23],10.7%
same,inhibition,"[8]; single agent, at 5 µM",26.4%
same,inhibition,"[9]; BGB IC20 combo, at 0.005 µM",-14.7%
same,inhibition,"[9]; BGB IC40 combo, at 0.005 µM",-33.9%
same,inhibition,"[9]; BGB IC40 combo, at 0.05 µM",-28.6%
same,inhibition,[9]; at 0.5 µM,-17.9% (inactive)
same,inhibition,"[9]; cisplatin combo, at 0.05 µM",-33.7%
same,inhibition,"[9]; cisplatin combo, at 0.5 µM",-25.4%
same,inhibition,"[9]; cisplatin combo, at 5 µM",-32.6%
same,inhibition,"[9]; measured here: 5 uM single agent, at 5 µM",-15.5%
same,inhibition,[10]; at 0.5 µM,-0.55% (inactive)
same,inhibition,"[10]; measured here: with BGB IC20, at 0.5 µM",6.74%
same,inhibition,"[10]; measured here: with BGB IC20, at 5 µM",0.541%
same,inhibition,"[10]; measured here: with cisplatin IC20, at 0.5 µM",-17.9%
same,inhibition,"[10]; measured here: with cisplatin IC20, at 5 µM",-0.549%
same,inhibition,"[10]; single agent, at 5 µM",19.7%
same,inhibition,[11]; at 0.5 µM,-5.31% (inactive)
same,inhibition,"[11]; measured here: BGB combination, at 0.5 µM",-12%
same,inhibition,"[11]; measured here: BGB combination, at 5 µM",-10.9%
same,inhibition,"[11]; measured here: cisplatin combination, at 0.5 µM",-2.01%
same,inhibition,"[11]; measured here: cisplatin combination, at 5 µM",-2.78%
same,inhibition,[12]; at 0.5 µM,3.66% (inactive)
same,inhibition,"[12]; cisplatin combination, at 0.5 µM",8.14%
same,inhibition,"[12]; cisplatin combination, at 5 µM",-2.96%
same,inhibition,"[12]; measured here: BGB IC40 combination 0.05 uM, at 0.05 µM",15.7%
same,inhibition,"[12]; single agent, at 5 µM",-22%
same,inhibition,[13]; at 0.5 µM,-7.05% (inactive)
same,inhibition,"[13]; cisplatin combo, at 5 µM",17.7%
same,inhibition,"[13]; measured here: BGB IC40 combination, at 0.05 µM",-27.1%
same,inhibition,"[13]; measured here: combination with cisplatin, at 0.5 µM",26.9%
same,inhibition,"[13]; single agent, at 5 µM",-22.4%
same,inhibition,[14]; at 0.5 µM,-5.28% (inactive)
same,inhibition,[14]; [22],-6.44%
same,inhibition,[14]; [23],-4.7%
same,inhibition,"[14]; single agent, at 0.05 µM",-13.5%
same,inhibition,"[14]; single agent, at 5 µM",7.92%
CCCc1cc(C)[nH]c(=O)c1CNC(=O)c1cc(-c2ccc(N3CCN(C(C)C)CC3)nc2)cc2c1cnn2C(C)C,AC50,[1],26.3 µM (active)
same,AC50,[2],20.9 µM (active)
same,AC50,[15],14.8 µM (active)
same,fold change,[4]; [16],0.939 (inactive)
same,fold change,[4]; [17],0.565
same,cell count,[4]; [18],6600
same,cell count,[4]; [19],7030
same,z-score,[5]; [20],0.696 (inactive)
same,z-score,[5]; [21],-0.809
